# Results filed as inconclusive are left out. Active and inactive are the calls of the source. Calls come from the whole dose curve; as a rule, active = well fitted activation curve with a large enough effect; inconclusive = small, poorly fitted or top-dose-only effect; inactive = flat fitted curve, though single readings scatter.
# Test: qHTS for Inhibitors of Cell Surface uPA Generation: Confirmatory Assay for Cherry-picked Compounds; note: 0% is about no effect
# Conditions: cell surface uPA activity generation, qHTS confirmation; series mostly up to 115 µM; inhibition: at the top concentration
# Procedure, shortened: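 RAW 264.7 cells at 4000/well, incubated overnight, then treated with compounds. After 24 h at 37 C, viability was read by ATPlite luminescence. An increase in signal indicates blocked uPA-dependent LF entry.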
row,Compound,inhibition
1,CN1CCN(c2ccc(S(=O)(=O)N3CCOCC3)cc2NC(=O)CSCc2ccccc2)CC1,0.329% (inactive)
2,Cn1c(=O)c(=O)n(C)c2cc(S(=O)(=O)CCC(=O)Nc3ccc(F)cc3)ccc21,0.947% (inactive)
3,COc1ccc(/C(N)=N/OC(=O)Cc2ccccc2OC)cc1,-0.507% (inactive)
4,CC1CS(=O)(=O)CCN1N=Cc1ccc([N+](=O)[O-])o1 (centres undefined),-2.66% (inactive)
5,Clc1ccccc1N1CCN(c2ncnc3nc[nH]c23)CC1,-0.597% (inactive)
6,CCN(CC)c1ccc(C=NCCc2ccc(S(N)(=O)=O)cc2)cc1,-1.84% (inactive)
7,COC(=O)[C@]1(Cc2ccccc2)N[C@H](CN(C)C(=O)c2ccccc2)[C@@H]2C(=O)N(Cc3ccccc3)C(=O)[C@@H]21,3.58% (inactive)
8,Cc1cnc(CNC(=O)CC2C(=O)NCCN2Cc2ccccc2C(F)(F)F)cn1 (centres undefined),-0.319% (inactive)
9,O=C(CCCC(=O)N1CCN(c2ccccc2F)CC1)c1ccccc1,-0.97% (inactive)
10,COc1ccc(/C=C/C(=O)Nc2ccccc2Cl)cc1S(=O)(=O)N1CCOCC1,-1.84% (inactive)
11,COc1cc(CNCCc2ccccc2)cc(Br)c1OCC(=O)Nc1ccccc1C,-2.29% (inactive)
12,COc1cc(C(C)=O)ccc1OCc1cn(CC(=O)c2ccc(O)cc2)nn1,-2.26% (inactive)
13,COc1ccc(/C=N/NC(=O)COc2ccc3ccccc3c2)c(C(=O)O)c1OC,-2.14% (inactive)
14,CC1(C)Oc2ccc3ccc(=O)oc3c2[C@@H](O)[C@H]1O,-1.76% (inactive)
15,O=C1CC(/C=C/c2ccc(Cl)cc2)=Nc2ccccc2N1,-2.63% (inactive)
16,O=C(O)CSc1nnc(COc2ccccc2)n1-c1ccccc1,-1.25% (inactive)
17,C[C@@H](NC(=O)c1nc[nH]c1C(=O)NCc1ccc(CNC(=O)OC(C)(C)C)cc1)c1ccccc1,-3.16% (inactive)
18,Cc1nc([N+](=O)[O-])cn1CCCCN1C(=O)c2ccccc2C1=O,-1.31% (inactive)
19,CCc1c(C)sc(NC(=S)N2CC(C)OC(C)C2)c1C(=O)OC (centres undefined),-1.09% (inactive)
20,CCN(CC)S(=O)(=O)c1ccc(C(=O)Nc2nnc(COC)o2)cc1,-1.3% (inactive)

row,Compound,inhibition
1,O=C(Nc1ccc(N2CCOCC2)cc1)c1ccc(Cl)c(S(=O)(=O)N2CCCC2)c1,-1.76% (inactive)
2,CCOCCCn1c(SCC(=O)Nc2cc(OC)ccc2OC)nc2ccccc2c1=O,-3.62% (inactive)
3,Cc1cccc(C)c1NC(=O)c1c(O)c2ccccc2[nH]c1=O,-3.96% (inactive)
4,O=C(c1cc(COc2ccc(F)cc2Cl)on1)N1CCCCCC1,-1.5% (inactive)
5,CC1(C)C([N+](=O)[O-])C(c2ccc(F)cc2)NC(c2ccc(F)cc2)C1[N+](=O)[O-] (centres undefined),6.56% (inactive)
6,COc1ccc(C2=NS(=O)(=O)N(C)C(C(=O)NCc3ccccn3)=C2)cc1,-2.51% (inactive)
7,Cc1ccc([C@H]2C(C(=O)O)=CC[C@@H](c3cccc(C)c3)N2S(=O)(=O)c2ccc(C)cc2)cc1,-2.73% (inactive)
8,COc1ccc(C(=O)NCC(=O)N/N=C/c2c(C)[nH]c3ccccc23)cc1,0.686% (inactive)
9,O=C(C[C@H]1C[C@H](C(=O)N2CCOCC2)[C@@]2(CCC3CCCC3)c3[nH]c4cc(-c5ccco5)ccc4c3CCN2C1=O)NCc1cccc(C(F)(F)F)c1,-1.11% (inactive)
10,Cc1cc(N)n(Cc2ccc(Cl)cc2)n1,-1.76% (inactive)
11,Cn1c(SCC(=O)NCCc2ccccc2)ncc(C(=O)Nc2ccc(F)cc2)c1=O,-0.414% (inactive)
12,Cc1cnc(C(=O)OCC(=O)Nc2ccc3c(c2)OCCO3)cn1,-0.779% (inactive)
13,Cc1cc(C)n2c(SCC#N)nnc2n1,-0.212% (inactive)
14,CCN1CCN(Cc2ccc(NC(=O)c3cc(NC(=O)c4cncc(-c5cccs5)c4)cc(OC)c3)cc2C(F)(F)F)CC1,-2.1% (inactive)
15,COc1cc(/C=N/NC(=O)c2ccncc2)ccc1O,1.09% (inactive)
16,Cc1cnc(CNC(=O)C2CCC(=O)N(CCc3cccc(F)c3)C2)[nH]1 (centres undefined),-1.62% (inactive)
17,O=C(O)COc1ccccc1/C=N/NC(=O)CNC(=O)c1ccco1,1.84% (inactive)
18,O=C(CN1C(=O)CSCC1=O)NCc1ccc(F)cc1,-0.0415% (inactive)
19,Cc1ccc(S(=O)(=O)NCC(=O)N/N=C/c2ccc(Cl)cc2)cc1,-1.38% (inactive)
